Here are results for 19 molecules from PubChem BioAssay AID743149 (Broad Institute, 2013).

Results with a measured potency or affinity are listed apart. The source made the active and inactive calls. How the calls were made is not given here.

The assay can be described thus: OV-90 cell viability loss – plate reader, dry powder, SA8, PAX8 inhibitor project, dose response (AID 743149). The conditions noted are these: OV-90 ovarian cancer cells; series mostly up to 35 µM.
Regarding `O=C(CN1C(=O)c2ccccc2S1(=O)=O)c1ccccc1Cl`, the call was inactive. As to `CCCC#Cc1ccc([C@@H]2[C@@H](C#N)N(S(=O)(=O)c3cccc(F)c3)[C@H]2CO)cc1`, the molecule was called inactive. In the case of `N#C[C@H]1[C@@H](c2ccc(C3=CCCC3)cc2)[C@@H](CO)N1C(=O)NC1CCCCC1` it was “inactive”; in that of `N#C[C@H]1[C@@H](c2ccc(C#Cc3cccc(F)c3)cc2)[C@@H](CO)N1C(=O)C1CCCC1`, “inactive”; in that of `COc1cccc(C#Cc2ccc([C@H]3[C@@H](CO)N(C(=O)C4CCCC4)[C@H]3C#N)cc2)c1`, “inactive”. In the case of `C[C@H](CO)N1C[C@H](C)[C@@H](CN(C)S(=O)(=O)c2ccc(-c3ccccc3)cc2)OCc2cn(nn2)CCCC1=O` it was “inactive”; in that of `CCCC#Cc1ccc([C@H]2[C@@H](CO)N(C(=O)C3CCCCC3)[C@H]2C#N)cc1`, “inactive”; in that of `O=C(C[C@H]1CC[C@H]2[C@@H](COC[C@@H](O)CN2S(=O)(=O)c2cccc(Cl)c2)O1)Nc1ccc(-c2ccccc2)cc1`, “inactive”. On to `C[C@@H]1CN([C@H](C)CO)C(=O)CCCn2cc(nn2)CO[C@H]1CN(C)C(=O)Nc1ccc(-c2cccs2)cc1`, for which the molecule was classed as inactive. In the case of `N#C[C@@H]1[C@H](c2ccc(C#CC3CCCC3)cc2)[C@H](CO)N1C(=O)Nc1ccc(F)cc1` it was “inactive”.

As to `N#C[C@@H]1[C@@H](c2ccc(C#Cc3ccccc3F)cc2)[C@H](CO)N1C(=O)C1CCCCC1`, the call was inactive. In the case of `O=C(NCCc1ccccc1)c1ccc2c(c1)OCCCO2` it was “inactive”.

In the case of `COCC(=O)N1[C@H](CO)[C@H](c2ccc(-c3cccnc3)cc2)[C@@H]1C#N`, the molecule was classed as inactive.

With `COc1ccc(S(=O)(=O)Nc2ccc3c(c2)CC(=O)N([C@@H](C)CO)C[C@@H](C)[C@@H](CN(C)Cc2ccc(-c4ccccc4)cc2)O3)cc1`, the molecule was called inactive. In the case of `O=C1/C(=C/c2ccccc2)SC(=S)N1CC(=O)N1CCCCC1c1cccnc1` (centres undefined) it was “inactive”. To `COc1ccccc1C#Cc1ccc([C@@H]2[C@@H](C#N)N(C(=O)C3CCCCC3)[C@H]2CO)cc1` belongs “inactive”; to `C[C@H](CO)N1C[C@H](C)[C@H](CN(C)C(=O)Nc2ccc(-c3cccs3)cc2)OCc2cnnn2CCCC1=O`, “inactive”; to `O=C1/C(=C/c2ccccc2F)SC(=S)N1CC(=O)N1CCCCC1c1cccnc1` (centres undefined), “inactive”. In the case of `N#C[C@@H]1[C@@H](c2ccc(C3=CCCCC3)cc2)[C@@H](CO)N1C(=O)NC1CCCCC1`, the molecule was classed as inactive.
